# Laboratory results as given in PubChem BioAssay AID1259240 (Keith Lab, Institute of Cancer Science, University of …, 2017).
# Values without a mark were called inactive. Calls of active or inactive are those of the source. Cut-off read from the data, not from the text of the source: active = fold change mostly below about -2 (no sharp cut-off); inactive = mostly above about -1.8.
# Test: TERT promoter activity modulators, primary screen, cell-based, luciferase reporter, human (AID 1259240)
# Settings: A2780 TERT promoter luciferase reporter, 16 h; at 20 µM, fold versus average of vehicle-only wells
Compound,fold change,outcome
O=C(NCCc1c[nH]c2ccccc12)c1cc2ccccn2n1,1.7,–
NC(=O)c1c(NC(=O)c2cc(-c3ccc(O)cc3)on2)sc2c1CCCC2,–,inactive
O=c1cc(-c2cc(Br)cc3c2OCOC3)oc2ccccc12,-1.26,–
COc1ccc(Nc2c(-c3cccc(O)c3)nc3ncccn23)cc1,1.03,–
CCOC(=O)N1CCC(Nc2c(N3CCN(c4ccc(C(C)=O)cc4)CC3)c(=O)c2=O)CC1,-1.1,–
NC(=O)C1CCN(C(=O)CN2C(=O)COc3ccc(S(=O)(=O)N4CCCC4)cc32)CC1,1.05,–
N=c1n(CCN2CCOCC2)c2ccccc2n1CC(O)c1ccco1 (stereo not given),-2.53 (active),–
c1ccc2nc3c(nc2c1)Nn1cnnc1S3,-1.42,–
CCOC(=O)C1CCCN(c2c(NCCCN3CC(C)CC(C)C3)c(=O)c2=O)C1 (stereo not given),-1.02,–
CCCn1c(OC)nc2c1c(=O)n(C)c(=O)n2C,-1.58,–
NC(=O)C1CCN(c2nc3ccccn3c(=O)c2/C=C2/SC(=S)N(CC(=O)O)C2=O)CC1,-1.43,–
O=C(O)CN1C(=O)/C(=C\c2cn(Cc3ccc(F)cc3)c3ccccc23)SC1=S,-1.28,–
CCOC(=O)C(Sc1nnc(-c2c[nH]c3ccccc23)n1C)C(=O)OCC,–,inactive
CCCN(CCC)c1c(NC2CCN(C(=O)OCC)CC2)c(=O)c1=O,-1.25,–
CCNc1nc(C(=O)O)nc(N2CCOCC2)n1,-1.25,–
CCOc1csc2nc(C)cc(C)c12,-1.22,–
O=C(O)Cn1c(O)c(C2=c3ccccc3=NC2=O)sc1=S,–,inactive
CCN(CC)CCNC(=O)CN1C(=O)COc2ccc(S(=O)(=O)N3CCOCC3)cc21,-1.1,–
CN(C)CCCN1C(=O)CSC1c1ccccc1 (stereo not given),-1.42,–
Cn1cnc2c(sc3nc(N4CCOCC4)c4c(c32)CC(C)(C)OC4)c1=O,1.1,–

Compound,fold change,outcome
COc1ccc(Cl)cc1N1CC(O)=C(c2nc3ccccc3c(=O)[nH]2)C1=N,–,inactive
Cc1ccc2nc(NC3=NCN(Cc4ccco4)CN3)nc(C)c2c1,1,–
CN(CC(=O)Nc1ccc2c(c1)OCO2)S(=O)(=O)c1ccc2c(c1)c(=O)n(C)c(=O)n2C,-1.32,–
CN(C(=O)Cn1c(=O)n(CCCS(=O)(=O)C2CCCCC2)c(=O)c2ccccc21)c1ccccc1,-1.1,–
CC(C)(C)NC(=O)CSc1nc(-c2ccc(F)cc2)cc(C(F)(F)F)n1,-1.59,–
Cc1cc(NC(=O)CSc2nnc(Cn3c(=O)sc4ccccc43)n2-c2ccccc2)no1,1.22,–
CC1CC(C)CN(C(=O)C2CCC(CNS(=O)(=O)c3cccc4nsnc34)CC2)C1 (stereo not given),-1.1,–
COc1ccc(-c2c(C)oc3c(CN4CCN(C)CC4)c(O)ccc3c2=O)cc1,1.02,–
CCOC(=O)Cc1nnc2c(Nc3ccccc3Cl)nc3nonc3n12,-1.8,–
Nc1ccc(-c2nc3cc(N)c(Cl)cc3[nH]2)cc1,-4.84 (active),–
CCN1CCN(C(=O)C2CCN(S(=O)(=O)c3ccc4c(c3)oc(=O)n4C)CC2)CC1,-1.05,–
CC(=O)NC1=NN(C(C)=O)C2(S1)C(=O)N(C)c1ccccc12 (stereo not given),-1.23,–
COCCCNc1nc2c(-c3ccccc3)nnn2c2ccccc12,1.02,–
COc1ccc(-c2cc3ccccc3n2CC(O)CN2CCN(CCO)CC2)cc1 (stereo not given),-1.49,–
CCOc1ccc(/C=c2\sc3nc(=O)c(Cc4ccc(Cl)cc4)nn3c2=O)cc1OC,1.07,–
CCn1c2ccccc2c2nnc(SCC(=O)Nc3nnc(C(C)C)s3)nc21,-1.93,–
CCc1ccc(C2C3=C(CC(C)(C)CC3=O)NC3=C2C(=O)c2ccccc23)cc1 (stereo not given),-2.26 (active),–
CC1CCCCC1NC(=O)CN(C)S(=O)(=O)c1ccc2c(c1)CCC(=O)N2 (stereo not given),1.04,–
O=C(Nc1ccc(F)cc1)c1c[nH]n2c(=O)cc(C3CCNCC3)nc12,-1.37,–
CC(=O)c1cccc(Nc2nc(-c3c(C)nc4cc(C)ccn34)cs2)c1,-2.84 (active),–
